The full ranking holds about 18,000 sequences; the median of “log2 normalized intensity” is about 0.36, and the highest 2% start at about 7.3. The full list was thinned out, with the highest values kept by preference.

This assay addresses T1, HNF4alpha8 (COS-7 nuclear extract) (Homo sapiens, UniProt P41235-5 1-452).
T1 sequence: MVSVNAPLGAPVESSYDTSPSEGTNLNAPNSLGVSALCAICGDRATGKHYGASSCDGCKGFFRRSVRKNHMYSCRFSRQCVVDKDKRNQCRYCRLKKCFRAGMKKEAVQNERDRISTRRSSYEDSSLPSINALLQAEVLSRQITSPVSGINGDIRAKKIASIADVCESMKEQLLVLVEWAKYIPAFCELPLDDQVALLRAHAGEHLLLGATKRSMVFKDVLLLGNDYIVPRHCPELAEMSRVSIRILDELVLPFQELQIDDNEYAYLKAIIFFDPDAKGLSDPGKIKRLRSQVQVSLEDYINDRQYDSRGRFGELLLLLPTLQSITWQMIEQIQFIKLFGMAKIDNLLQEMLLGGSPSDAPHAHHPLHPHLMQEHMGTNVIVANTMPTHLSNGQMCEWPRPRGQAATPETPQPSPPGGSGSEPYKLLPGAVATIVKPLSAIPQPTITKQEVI
In words: protein-binding microarray; COS-7 nuclear extract on double-stranded Agilent 4x180k PBM; binding buffer, salt, pH and temperature not given in the material; high values mean tight binding. The conditions noted are these: chain copies: 2; label: 3' end of strand 1 on the slide; dsDNA, one strand shown. The procedure, abridged:
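Double-stranded oligonucleotides of ~60 nt, representing ~44,000 test sequences in quadruplicate, made up a custom Agilent SurePrint G3 4x180k array. Nuclear extracts from COS-7 cells transiently transfected by CaPO4 with a human HNF4α isoform expression vector were applied, and bound HNF4α was imaged at 2-µm resolution on an Agilent G2565CA scanner. Binding signal refers to the background-corrected, normalized gProcessedSignal output of Agilent software.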
For the sequence “ATGGACTTTGAAGGAGATTCCTGTGTCAGCGCCTAGGGAGATTAGAGTATCGGTCGA”, the binding signal was 1.23 log2 normalized intensity. The same measure for “CCCCTTCTGTTTCCAGAAATCTGACCTCTGGCCTAGGGAGATTAGAGTATCGGTCGA”: 5.06 log2 normalized intensity; for “AGTCCATGTGTTAAATAATAACACTCCCATGCCTAGGGAGATTAGAGTATCGGTCGA”: -0.441 log2 normalized intensity. As to “TGTGGTAATAAGTTGGTGGACGCTGGGGAAGCCTAGGGAGATTAGAGTATCGGTCGA”, the binding signal turned out to be 0.488 log2 normalized intensity. Next, “AAAGACTTGCTCATTGATGAGTGACCTTTGGCCTAGGGAGATTAGAGTATCGGTCGA”: 7 log2 normalized intensity; “AGTGAGCCAAGGTACCCTGGCTTGTAATTCGCCTAGGGAGATTAGAGTATCGGTCGA”: -0.844 log2 normalized intensity.

Turning to “GGACAAAGTTCGTGGAAAGTGGAAGAATGGGCCTAGGGAGATTAGAGTATCGGTCGA”, the binding signal is 0.952 log2 normalized intensity. Next, “TGCACTTTACGTAAGATAAGGTGAACATACGCCTAGGGAGATTAGAGTATCGGTCGA”: 1.09 log2 normalized intensity. The same measure for “GTTCTCTGGGCTTTTTGATCTTGTCACATTGCCTAGGGAGATTAGAGTATCGGTCGA”: 1.99 log2 normalized intensity; for “TCAGTTGCAGAAAAACAGGTTCTGCAACACGCCTAGGGAGATTAGAGTATCGGTCGA”: 0.876 log2 normalized intensity; for “CATACCAGGTGTAAAGTCTGGCATACAGGGGCCTAGGGAGATTAGAGTATCGGTCGA”: 0.00259 log2 normalized intensity. Next, “GGGTCAGAACCTGCCCATGACCTTTGGACTGCCTAGGGAGATTAGAGTATCGGTCGA”: 10.8 log2 normalized intensity; “ATTGGCTTGGCTGTGTCCCTTGACCAAAGGGCCTAGGGAGATTAGAGTATCGGTCGA”: 2.62 log2 normalized intensity.

For the sequence “CATATCTGGAATTTCAAAGGGAGCATATGTGCCTAGGGAGATTAGAGTATCGGTCGA”, the binding signal stood at 1.31 log2 normalized intensity. The same measure for “CTTTGATAGCCAAGCCAACCAGGAGAATTTGCCTAGGGAGATTAGAGTATCGGTCGA”: 2.31 log2 normalized intensity. Regarding “CCTTTGAGATAGCTATGATTATCCTTATCTGCCTAGGGAGATTAGAGTATCGGTCGA”, the binding signal is -0.293 log2 normalized intensity. Next, “GCTTGTTCTCTCCCCCAACCCCACCTTCATGCCTAGGGAGATTAGAGTATCGGTCGA”: 4.61 log2 normalized intensity; “GCTGATGCAGAGGGTGCAAAGTTTTTAAAGGCCTAGGGAGATTAGAGTATCGGTCGA”: 1.28 log2 normalized intensity; “CAATAAGGACTTTGGACCGTCTTGTGGATCGCCTAGGGAGATTAGAGTATCGGTCGA”: 6.72 log2 normalized intensity. Next, “AGCAGCCTCAGTGGCTCACAAATGGAGTTTGCCTAGGGAGATTAGAGTATCGGTCGA”: 1.92 log2 normalized intensity; “AGCAATTCAAATTCTTTGCCATGACCTTTGGCCTAGGGAGATTAGAGTATCGGTCGA”: 6.24 log2 normalized intensity. The same measure for “GCACATGGCATGATCCCTGACTCATAGCTCGCCTAGGGAGATTAGAGTATCGGTCGA”: -0.946 log2 normalized intensity; for “AGAATCATCTTTGAGCTGGATGACCTTTGTGCCTAGGGAGATTAGAGTATCGGTCGA”: 8.24 log2 normalized intensity. Consider “CACTCTGGTGCCCTCTGAGTGTTTGACCTTGCCTAGGGAGATTAGAGTATCGGTCGA”, for which the binding signal amounted to 5.61 log2 normalized intensity. Next, “GGTCAAAGTACATCCCCTAAAACATCAAATGCCTAGGGAGATTAGAGTATCGGTCGA”: 3.45 log2 normalized intensity. The same measure for “CCTCCAGGCCCCAGCCACGCCCTCTAACCCGCCTAGGGAGATTAGAGTATCGGTCGA”: 3.33 log2 normalized intensity; for “CCTGTCCAAAGGTCATCTGTCACTCTAGATGCCTAGGGAGATTAGAGTATCGGTCGA”: 6.02 log2 normalized intensity. As for “GACCTCATGTAGTCACATACCTATGCAAACGCCTAGGGAGATTAGAGTATCGGTCGA”, the binding signal is 1.02 log2 normalized intensity.

For “CATGCTCTTGGAATGTTGAACCTTTCTTTGGCCTAGGGAGATTAGAGTATCGGTCGA”, the binding signal was found to be 3.19 log2 normalized intensity.

As to “AAGGTCACTAATTGGAAGCTCTTTCCCTCCGCCTAGGGAGATTAGAGTATCGGTCGA”, the binding signal was 0.732 log2 normalized intensity.

Regarding “ACTTTGCCCTTTTTTTCTCTCCCCTTTTAAGCCTAGGGAGATTAGAGTATCGGTCGA”, the binding signal was found to be 2.63 log2 normalized intensity.

Take “CAGTGGGAGACAGGCATTAACCCTTTAGTGGCCTAGGGAGATTAGAGTATCGGTCGA”: the binding signal came out at 0.965 log2 normalized intensity. The same measure for “GTAACCTTTGCCCCCCAAGTTGAAGCCATCGCCTAGGGAGATTAGAGTATCGGTCGA”: 5.74 log2 normalized intensity; for “TCATTGCCTCTGGGCTTTGATGGACATTGCGCCTAGGGAGATTAGAGTATCGGTCGA”: 3.92 log2 normalized intensity; for “GCAGTTTAGAGAAAGGGTCAAAGGTTAAGCGCCTAGGGAGATTAGAGTATCGGTCGA”: 9.04 log2 normalized intensity. On to “TCAGGAGCCCCACAGAGCAAAGGTCATGCAGCCTAGGGAGATTAGAGTATCGGTCGA”, for which the binding signal came to 6.34 log2 normalized intensity. The same measure for “AAATGCTGATAATGATATGGACAATGAAATGCCTAGGGAGATTAGAGTATCGGTCGA”: 0.122 log2 normalized intensity. Next, “TGACTGGAGCAGAGCGATCAAAGGTCACAGGCCTAGGGAGATTAGAGTATCGGTCGA”: 7.44 log2 normalized intensity.

On to “TTTTCCTTGGCTGTGCTGCCCTTTGCCCTTGCCTAGGGAGATTAGAGTATCGGTCGA”, for which the binding signal came out at 8.52 log2 normalized intensity. For the sequence “AGACATCGACCTTTGTGGGCTTCAGACATTGCCTAGGGAGATTAGAGTATCGGTCGA”, the binding signal is 2.32 log2 normalized intensity.

Take “AGTGCCATGTAATCAAACTGAACTTTGAAAGCCTAGGGAGATTAGAGTATCGGTCGA”: the binding signal was 4.48 log2 normalized intensity. Next, “ATATGAAAGAGCCATGGACTGCTGACCTTTGCCTAGGGAGATTAGAGTATCGGTCGA”: 7.13 log2 normalized intensity. As to “GATGATCATGGCTCACTGCACCTTGACCTCGCCTAGGGAGATTAGAGTATCGGTCGA”, the binding signal stood at 8.12 log2 normalized intensity. For the sequence “TCGAATGGTATGCTAGAGTACTTGGACTTTGCCTAGGGAGATTAGAGTATCGGTCGA”, the binding signal was 7.5 log2 normalized intensity. Regarding “GCAGCTCTTTACAAAGCCCATGCTGGACCCGCCTAGGGAGATTAGAGTATCGGTCGA”, the binding signal was 4.69 log2 normalized intensity.

As to “CCTGATGACAACTGAATGTGACCTTTTGGAGCCTAGGGAGATTAGAGTATCGGTCGA”, the binding signal is 6.26 log2 normalized intensity.

As to “CTGCTTGATAGCCATCTGGTGGACTTTGCTGCCTAGGGAGATTAGAGTATCGGTCGA”, the binding signal was 6.09 log2 normalized intensity. For the sequence “CCATTTTGGACTTTGACCTCCAAAATTATAGCCTAGGGAGATTAGAGTATCGGTCGA”, the binding signal amounted to 10.9 log2 normalized intensity.

For “CCATCCTACAGGGTATGAATTTAACCTTTGGCCTAGGGAGATTAGAGTATCGGTCGA”, the binding signal was 4.92 log2 normalized intensity.

Consider “AGTCACACACACCTGTGTCCCCCAGGTCCAGCCTAGGGAGATTAGAGTATCGGTCGA”, for which the binding signal came out at 3.56 log2 normalized intensity. Take “GTTTTACAAACACAATGGAAGGCTGTATGTGCCTAGGGAGATTAGAGTATCGGTCGA”: the binding signal was 0.119 log2 normalized intensity.

On to “CGCCCCCAACGGGCCACGCCCTGCACCCTAGCCTAGGGAGATTAGAGTATCGGTCGA”, for which the binding signal came out at 4.07 log2 normalized intensity.

On to “TGGGGTCTCGCTGCTTCGGCCTTTGACCTCGCCTAGGGAGATTAGAGTATCGGTCGA”, for which the binding signal is 8.46 log2 normalized intensity.

Consider “CTCTGGCCAGAGAGATGTCAGCCCAAGATAGCCTAGGGAGATTAGAGTATCGGTCGA”, for which the binding signal was 3.25 log2 normalized intensity.

These data come from PMC10726135, “HNF4α isoforms regulate the circadian balance between carbohydrate and lipid metabolism in the liver”.
